Measurements published in PubChem BioAssay (Tox21).
Inconclusive results are not listed. Calls of active or inactive are those of the source. Unless noted, calls come from the whole dose curve.

How the values were obtained:
[1] = Nuclear factor erythroid 2-related factor 2/antioxidant responsive element (Nrf2/ARE) small molecule agonists: qHTS cell viability counter screen in human keratinocytes (AID 1919968; active = well fitted curve in the direction sought with a large enough effect in the repeat runs; an effect the other way counts as inactive or inconclusive; note: nearly all actives have a fitted effect of over 55% in size)
Outline: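 Cells of the KeratinoSens line were plated at 1,500 per well and left for 5 h before compound transfer from DMSO stocks. After a 23 h incubation (37 C, 5% CO2), CellTiter-Fluor was added. Signal was taken as fluorescence intensity 1 h later.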

[2] = target: Gonadotropin-releasing hormone receptor (Homo sapiens) (UniProt P30968); experiment: Human gonadotropin-releasing hormone receptor (GnRHR) small molecule agonists, calcium flux assay in GnRHR-HEK293 cells (AID 1920063); note: nearly all actives have a fitted effect of over 35% in size
Chain of Gonadotropin-releasing hormone receptor (Homo sapiens) (P30968 whole entry, looked up): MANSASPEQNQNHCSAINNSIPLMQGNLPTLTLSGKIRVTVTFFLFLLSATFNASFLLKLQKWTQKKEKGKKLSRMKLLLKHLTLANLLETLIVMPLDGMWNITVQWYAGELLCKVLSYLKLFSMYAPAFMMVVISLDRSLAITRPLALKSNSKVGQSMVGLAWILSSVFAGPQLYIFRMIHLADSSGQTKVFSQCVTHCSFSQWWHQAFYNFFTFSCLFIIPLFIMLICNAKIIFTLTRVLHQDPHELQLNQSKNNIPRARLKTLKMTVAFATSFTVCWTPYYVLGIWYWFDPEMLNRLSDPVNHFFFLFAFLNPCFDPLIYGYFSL
Outline: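 Compounds dissolved in DMSO are pin-transferred onto dye-loaded GnRHR-HEK293 cells, which were seeded 18 h before at 37 C/5% CO2. Calcium signal is read as fluorescence intensity at 1 s intervals for 3 min.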

[3] = target: KiSS-1 receptor (Homo sapiens) (UniProt Q969F8); experiment: Human kisspeptin (KISS1R) small molecule agonists, calcium flux assay in KISS1R-HEK293 cells (AID 1920064; active = well fitted curve in the direction sought with a large enough effect in the repeat runs; an effect the other way counts as inactive or inconclusive)
Chain of KiSS-1 receptor (Homo sapiens) (Q969F8 whole entry, looked up): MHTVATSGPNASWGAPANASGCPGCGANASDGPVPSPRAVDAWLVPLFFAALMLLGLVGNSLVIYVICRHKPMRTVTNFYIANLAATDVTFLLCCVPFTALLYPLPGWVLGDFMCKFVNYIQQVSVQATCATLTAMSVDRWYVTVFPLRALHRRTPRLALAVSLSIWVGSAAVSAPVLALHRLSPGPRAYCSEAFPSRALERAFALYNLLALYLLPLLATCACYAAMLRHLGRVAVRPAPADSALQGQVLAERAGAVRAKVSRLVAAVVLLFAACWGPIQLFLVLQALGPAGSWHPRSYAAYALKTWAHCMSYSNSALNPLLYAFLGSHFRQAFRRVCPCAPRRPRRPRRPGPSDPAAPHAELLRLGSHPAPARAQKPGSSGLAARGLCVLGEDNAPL
Outline: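 Cell line: HEK293, stable human KISS1R. Dye loading 1 h at 37 C after 18 h culture. Read: kinetic fluorescence, 480/540 nm, 3 min at 1 s intervals.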

[4] = G protein-coupled receptor (GPCR) small molecule agonists, calcium flux assay: HEK293 wild type cell line counter screen (AID 1920065)
Outline: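 Tox21 10K compounds, 15 concentrations each in triplicate, pin-transferred in DMSO onto dye-loaded cells; kinetic read at 480/540 nm for 3 min, 1 s intervals.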

[5] = p53 small molecule agonists, cell-based qHTS assay with human liver microsomes (AID 1963577);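 note: p53 response element beta-lactamase reporter cells with liver microsomes plus NADPH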
Outline: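 Metabolically competent format: test substances, human liver microsomes and NADPH (both 0.5 mg/mL final) incubated with p53RE-bla cells 16 h at 37 C. Beta-lactamase reporter signal then quantified by fluorescence.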

[6] = p53 small molecule agonists, cell-based qHTS assay with rat liver microsomes (AID 1963578)
Outline: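 Each plate received p53RE-bla cells, then compound, then rat liver microsomes and NADPH (both 0.5 mg/mL final). Plates were held 16 h at 37 C, and beta-lactamase activity was detected with LiveBLAzer over 2 h.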

[7] = p53 small molecule agonists, cell-based qHTS assay with human liver microsomes: qHTS cell viability counter screen (AID 1963579); note: nearly all actives have a fitted effect of over 45% in size
Outline: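 Tox21 library compounds, delivered from DMSO stocks, were tested on p53RE-bla cells together with 0.5 mg/mL human liver microsomes and 0.5 mg/mL NADPH (final) over 16 h at 37 C; CellTiter-Glo luminescence served as the cytotoxicity measure.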

[8] = p53 small molecule agonists, cell-based qHTS assay with rat liver microsomes: qHTS cell viability counter screen (AID 1963580); note: nearly all actives have a fitted effect of over 45% in size
Outline: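 Cytotoxicity counter screen: intracellular ATP measured by CellTiter-Glo luminescence in the same wells as the beta-lactamase reporter read, on HCT-116 p53RE-bla cells exposed 16 h at 37 C to compounds with rat liver microsomes and NADPH, each 0.5 mg/mL final.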

[9] = p53 small molecule agonists, cell-based qHTS assay: qHTS cell viability counter screen (AID 1963581); note: nearly all actives have a fitted effect of over 45% in size
Outline: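 ATP content measured by luminescence in HCT-116 p53RE-bla cells treated 16 h at 37 C, same wells as the reporter screen.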

[10] = p53 small molecule agonists, cell-based qHTS assay (AID 1963582; active = well fitted activation curve with a large enough effect in the signal ratio in the repeat runs, not every such curve was filed as active; the % refers to the signal ratio)
Outline: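 16 h compound exposure (37 C) of p53 response element–bla cells, preceded by 5 h recovery at 37 C/5% CO2; read-out via LiveBLAzer B/G FRET substrate, 2 h RT, fluorescence intensity.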

[11] = target: 5-hydroxytryptamine receptor 2A (Homo sapiens) (UniProt P28223); experiment: 5-hydroxytryptamine receptor 2A (HTR2A) small molecule antagonists, cell-based qHTS assay (AID 1963586); note: nearly all actives have a fitted effect of over 45% in size
Chain of 5-hydroxytryptamine receptor 2A (Homo sapiens) (P28223 whole entry, looked up): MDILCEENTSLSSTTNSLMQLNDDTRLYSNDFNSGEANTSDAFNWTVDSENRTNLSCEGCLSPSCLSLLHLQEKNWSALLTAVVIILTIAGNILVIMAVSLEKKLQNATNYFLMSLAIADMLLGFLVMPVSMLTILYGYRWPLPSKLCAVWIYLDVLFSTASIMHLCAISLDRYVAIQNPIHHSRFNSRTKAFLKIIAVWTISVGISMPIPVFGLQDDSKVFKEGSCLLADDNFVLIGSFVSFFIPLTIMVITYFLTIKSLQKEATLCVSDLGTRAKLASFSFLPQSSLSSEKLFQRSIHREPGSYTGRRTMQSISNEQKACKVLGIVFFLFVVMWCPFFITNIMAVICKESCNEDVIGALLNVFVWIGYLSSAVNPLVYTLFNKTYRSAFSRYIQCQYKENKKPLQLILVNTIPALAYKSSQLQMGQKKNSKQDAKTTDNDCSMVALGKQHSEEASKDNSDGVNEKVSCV
Outline: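 CHO cells stably expressing human HTR2A were plated for 18 h at 37 C, then loaded with calcium dye for 1 h. Compounds were preincubated 5 min at room temperature before DOI (4 nM solution) was added. Kinetic fluorescence was read for 3 min.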

[12] = target: 5-hydroxytryptamine receptor 2A (Homo sapiens) (UniProt P28223); experiment: 5-hydroxytryptamine receptor 2A (HTR2A) small molecule agonists, cell-based qHTS assay (AID 1963587); note: nearly all actives have a fitted effect of over 30% in size
Outline: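 CHO cells stably expressing human HTR2A, plated 18 h, loaded with calcium dye 1 h at 37 C. Agonist mode: compounds added and intracellular calcium fluorescence recorded kinetically for 2 min at 1 sec intervals.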

[13] = target: Muscarinic acetylcholine receptor M1 (Homo sapiens) (UniProt P11229); experiment: Cholinergic receptor muscarinic 1 (CHRM1) small molecule antagonists, cell-based qHTS assay (AID 1963588); note: nearly all actives have a fitted effect of over 40% in size
Chain of Muscarinic acetylcholine receptor M1 (Homo sapiens) (P11229 whole entry, looked up): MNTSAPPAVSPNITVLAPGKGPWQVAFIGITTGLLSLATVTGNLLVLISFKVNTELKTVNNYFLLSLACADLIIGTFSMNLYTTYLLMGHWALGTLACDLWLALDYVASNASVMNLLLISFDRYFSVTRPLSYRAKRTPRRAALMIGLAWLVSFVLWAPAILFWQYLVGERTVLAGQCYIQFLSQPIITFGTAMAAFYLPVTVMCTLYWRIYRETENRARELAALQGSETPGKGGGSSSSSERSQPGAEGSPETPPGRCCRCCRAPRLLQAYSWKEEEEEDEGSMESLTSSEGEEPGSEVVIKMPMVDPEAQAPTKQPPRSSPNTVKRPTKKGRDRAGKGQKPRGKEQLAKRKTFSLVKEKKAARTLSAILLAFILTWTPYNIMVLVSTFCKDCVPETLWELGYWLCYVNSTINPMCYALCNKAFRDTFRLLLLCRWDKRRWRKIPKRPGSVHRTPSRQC
Outline: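 Compounds were tested at 15 concentrations in three independent runs. Dye-loaded CHRM1-CHO cells were exposed 5 min at room temperature before stimulation by acetylcholine added at 50nM. Intracellular calcium was read kinetically on FDSS for 3 min.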

[14] = target: Muscarinic acetylcholine receptor M1 (Homo sapiens) (UniProt P11229); experiment: Cholinergic receptor muscarinic 1 (CHRM1) small molecule agonists, cell-based qHTS assay (AID 1963589); note: nearly all actives have a fitted effect of over 35% in size
Outline: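 Homogeneous fluorescence calcium flux, agonist mode. Human M1-expressing CHO cells; compound dosed at 15 concentrations, three independent runs; signal sampled every 1 sec.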

[15] = cAMP Responsive Elements (CRE) small molecule agonists, cell-based qHTS assay (AID 1963590)
Outline: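 HEK 293T cells stably bearing CRE-bla were plated at 2,000 cells per well and rested 18 h. Compounds, positive controls or DMSO were added for 3 h at 37 C. LiveBLAzer B/G substrate was then loaded for 2 h at room temperature.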

[16] = cAMP Responsive Elements (CRE) small molecule antagonists, cell-based qHTS assay (AID 1963591; active = well fitted inhibition curve with a large enough effect in the signal ratio in the repeat runs, not every such curve was filed as active; the % refers to the signal ratio)
Outline: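 First, CRE-bla HEK293T cells settled 18 h at 37 C. Next, compound and 0.25 uM final NKH477 were applied for 3 h. Last, LiveBLAzer B/G substrate was loaded for 2 h at room temperature.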

[17] = target: Beta-2 adrenergic receptor (Homo sapiens) (UniProt P07550); experiment: Adrenergic beta2 receptor (ADRB2) small molecule antagonists, cell-based qHTS assay (AID 1963592); note: series mostly up to about 92 µM; nearly all actives have a fitted effect of over 50% in size
Chain of Beta-2 adrenergic receptor (Homo sapiens) (P07550 whole entry, looked up): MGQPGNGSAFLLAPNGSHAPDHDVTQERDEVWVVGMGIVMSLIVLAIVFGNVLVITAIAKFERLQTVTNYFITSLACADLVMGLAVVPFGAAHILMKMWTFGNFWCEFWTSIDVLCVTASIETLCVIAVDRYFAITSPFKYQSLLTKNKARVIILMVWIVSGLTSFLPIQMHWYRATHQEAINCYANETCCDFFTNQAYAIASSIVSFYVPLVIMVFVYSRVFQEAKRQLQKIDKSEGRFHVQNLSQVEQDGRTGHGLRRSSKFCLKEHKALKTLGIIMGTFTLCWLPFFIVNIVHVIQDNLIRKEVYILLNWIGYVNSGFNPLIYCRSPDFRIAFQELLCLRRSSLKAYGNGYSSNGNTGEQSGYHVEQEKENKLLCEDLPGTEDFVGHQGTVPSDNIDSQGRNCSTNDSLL
Outline: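 Assay format: CHO-ADRB2 cells, 18-20hr seeding at 37C/5% CO2, then compound plus 1nM isoproterenol agonist mix for 0.5hr RT. Homogeneous time-resolved fluorescence cAMP detection after 1hr, expressed as 665/615 nm ratio.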

[18] = target: D(2) dopamine receptor (Homo sapiens) (UniProt P14416); experiment: Dopamine D2 receptor (DRD2) small molecule agonists, cell-based qHTS assay (AID 1963594); note: nearly all actives have a fitted effect of over 35% in size
Chain of D(2) dopamine receptor (Homo sapiens) (P14416 whole entry, looked up): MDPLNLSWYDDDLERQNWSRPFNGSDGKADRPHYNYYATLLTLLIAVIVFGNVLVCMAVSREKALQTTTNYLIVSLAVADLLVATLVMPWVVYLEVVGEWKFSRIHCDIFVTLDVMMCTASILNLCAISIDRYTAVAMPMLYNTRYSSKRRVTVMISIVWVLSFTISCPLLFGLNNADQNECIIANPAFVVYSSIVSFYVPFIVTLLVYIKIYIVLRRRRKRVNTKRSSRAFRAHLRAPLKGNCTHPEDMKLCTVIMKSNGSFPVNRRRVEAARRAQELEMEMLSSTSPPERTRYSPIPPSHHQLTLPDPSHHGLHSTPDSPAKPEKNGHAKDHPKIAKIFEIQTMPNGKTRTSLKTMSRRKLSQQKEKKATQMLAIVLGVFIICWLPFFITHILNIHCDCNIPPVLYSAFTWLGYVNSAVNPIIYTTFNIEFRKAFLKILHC
Outline: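 HEK293 cells stably expressing human DRD2, pre-treated with PDE inhibitor Ro20-1724 (0.1 mM final) and compound 10 min at room temperature, then stimulated with NKH477 (200nM […]) for 30 min. cAMP read by HTRF (665/620 nm).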

[19] = target: D(2) dopamine receptor (Homo sapiens) (UniProt P14416); experiment: Dopamine D2 receptor (DRD2) small molecule antagonists, cell-based qHTS assay (AID 1963595; active = well fitted inhibition curve with a large enough effect in the signal ratio in the repeat runs, with a control signal flat; the % refers to the signal ratio)
Outline: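 Antagonism was scored as restored cAMP in HEK293-DRD2 cells. These cells were stimulated with 200 nM NKH477 and 12 nM quinpirole for 30 min at room temperature, in the presence of 0.1 mM Ro20-1724.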

[20] = target: Beta-2 adrenergic receptor (Homo sapiens) (UniProt P07550); experiment: Adrenergic beta2 receptor (ADRB2) small molecule agonists, cell-based qHTS assay (AID 1963593);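 note: CHO cells stably overexpressing human ADRB2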
Outline: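 CHO cells stably over-expressing ADRB2 were plated overnight at 37C, then dosed with compounds plus a stimulation mix containing 100uM IBMX and 25uM Ro-20-1724 for 0.5hr at room temperature. cAMP was measured by HTRF competition, 1hr.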

Measured: Potency

CCCCCCOC(=O)CCC
not listed: [20]
inactive: all other assays above

O=C(C(Cl)Cl)N1CCOC12CCCCC2
not listed: [20]
inactive: all other assays above

C=CC1CC2C=CC1C2 (stereo not drawn)
not listed: [19] | [20]
inactive: all other assays above

CCc1cccc(C)c1N(C(=O)CS(=O)(=O)O)C(C)COC (stereo not drawn)
not listed: [19] | [20]
inactive: all other assays above

CCC(C)(CCC(C)C)C(=O)[O][Sn]([CH3])([CH3])[O]C(=O)C(C)(CC)CCC(C)C (stereo not drawn)
not listed: [20]
inactive: all other assays above

CC(C)(C)c1n[nH]c(=S)n(N)c1=O
not listed: [2] | [3] | [16] | [20]
inactive: all other assays above

CC(C)NCC(O)COc1ccc(COCCOC(C)C)cc1 (stereo not drawn)
not listed: [17] | [18] | [20]
inactive: all other assays above

CCc1cc(S(=O)(=O)O)c2cc(C(C)C)cccc1-2
not listed: [2] | [3] | [10] | [13] | [20]
inactive: all other assays above

O=C(O)C1(C(=O)O)CCC1.[NH2-].[NH2-].[Pt+2]
inactive: [1] | [3] | [4] | [7] | [8] | [10] | [11] | [12] | [15] | [17]

CC1c2ccccc2CN1NC(=O)c1ccc(Cl)c(S(N)(=O)=O)c1 (stereo not drawn)
not listed: [15] | [20]
inactive: all other assays above

C=CC(C)(C)O
not listed: [16] | [20]
inactive: all other assays above

Fc1ccc([C@@H]2CCNC[C@H]2COc2ccc3c(c2)OCO3)cc1
inactive: [1] | [3] | [4] | [6] | [7] | [8] | [9] | [15] | [16] | [17] | [19]

O=C1c2ccccc2C(=O)C1c1nc2ccccc2c(Br)c1O
not listed: [2] | [3] | [11] | [15] | [16]
inactive: all other assays above

C=C(C)C(=O)OCC(O)CO (stereo not drawn)
not listed: [16]
inactive: all other assays above

CCCC(C)C
not listed: [2] | [4] | [10] | [20]
inactive: all other assays above
